Records with an inconclusive call do not appear. Entries that show only a call come without a potency. Calls of active or inactive are those of the source. Calls follow the shape of the dose curve; as a rule, active = well fitted cell-killing curve with a large enough effect in the repeat runs; inconclusive = weak or mixed curves, or effect the other way; inactive = flat fitted curve, though single readings scatter.
Potency is read from the fitted curve at half-maximal effect.

A short description of this experiment: Caspase-3/7 induction in HepG2 cells by small molecules, qHTS cell viability counter screen (AID 1346981). Also: nearly all actives have a fitted effect of over 30% in size. To be noted: CellTiter-Fluor fluorescence, 17 h; series mostly up to 92.4 µM. From the text: U.S. Tox21 Program National Center for Advancing Translational Sciences [NCATS] NIH Chemical Genomics Center [NCGC] U.S. Environmental Protection Agency [EPA] National Institutes of Environmental Health Sciences [NIEHS] National Toxicology Program [NTP] U.S. Food and Drug Administration [FDA] Tox21 Assay Overview: Apoptosis is a process of programmed cell death and plays a central role in the development of multicellular organisms. It is a highly regulated process and induces cell death by activating caspases, which are the members of cysteine aspartic acid-specific protease (caspase) family. Caspases involved in apoptosis are classified by their mechanism of action as initiator caspases (caspase-2, -8, -9 and -10) and executioner caspases (caspase-3, -6, and -7). Inhibition of apoptosis results in number of cancers, autoimmune diseases, inflammatory diseases and viral infection. To identify small molecule compounds that induce apoptosis, a homogeneous, luminescent Caspase-Glo 3/7 assay was used. Wild type HepG2 cells were used to screen Tox21 libraries for identifying caspase-3/7 activity inducers. Also cytotoxicity of the compounds was tested in parallel by measuring the cell viability using CellTiter-Fluor assay system in the same wells.
Tox21 Assay Protocol Summary: HepG2 cells were dispensed at 2,000 per well in 5uL of culture medium into white solid bottom 1536-well plates (Corning Life Sciences, Corning, NY) using a Multidrop Combi (Thermo Scientific, Waltham, MA) dispenser. The assay plates were incubated at 37 C and 5% CO2 for 5hr, and then 23nL of compounds dissolved in DMSO and positive control were transferred using a Pintool station ([…], San Diego, CA). The assay plates were incubated at 37C and 5% CO2 for 17hr. For cytotoxicity read, after 16hr incubation at 37C, 1uL CellTiter-Fluor reagent (Promega Corporation, Madison, WI) was added to each well of the assay plates using Flying Reagent Dispenser (FRD, Aurora Discovery, San Diego, CA). After 1hr incubation at 37C and 5% CO2, the fluorescence signal was quantified using a ViewLux plate reader (PerkinElmer, Shelton, CT).
For the compound `CCCCN(CCCCO)N=O`, the Potency entry is “inactive”.
Under `CCOC(=O)/C=C(C)/C=C/C[C@@H](C)CCCC(C)C` stands “inactive”.
Under `c1cc[c]([Hg][c]2ccccc2)cc1` stands “inactive”; under `Cc1ccccc1CO[C@@H]1C[C@@]2(C(C)C)CC[C@]1(C)O2`, “inactive”.
For `Clc1ccccc1N1CCNCC1` the value was “inactive”; for `CCOC(=O)C(c1c(O)c2ccccc2oc1=O)c1c(O)c2ccccc2oc1=O`, “inactive”; for `C=C(C)CN(CC)c1c([N+](=O)[O-])cc(C(F)(F)F)cc1[N+](=O)[O-]`, “inactive”.
Regarding `CCN(CC)c1nc(C)cc(OP(=S)(OC)OC)n1`, the Potency entry was “inactive”.
Under `c1cc2c(c(N3CCNCC3)c1)OCCO2` stands “inactive”.
Under `CCNc1nc(NC(C)C)nc(OC)n1` stands “inactive”.
For `N#CCNCC#N` the value was “inactive”.
`O=C1CN=C(c2ccccc2)c2cc([N+](=O)[O-])ccc2N1`: the Potency entry is “inactive”.
Under `CC1COC2(c3ccccc3Cl)c3cc(Cl)ccc3NC(=O)CN12` (stereo not given) stands “inactive”.
Under `ClCC(Cl)Cl` stands “inactive”; under `CCCSP(=O)(OCC)Oc1ccc(Br)cc1Cl` (stereo not given), “inactive”.
For `Nc1cc2c3c(c1)C(c1ccccc1)=N[C@@H](NC(=O)c1cccnc1)C(=O)N3CC2` the value was “inactive”; for `N#CC(CCc1ccc(Cl)cc1)(Cn1cncn1)c1ccccc1` (stereo not given), 48.6 µM (active).
Take `CN/C(=N\[N+](=O)[O-])NCC1CCOC1` (stereo not given): the Potency entry was “inactive”.
Under `CCOP(=S)(Oc1cnc(C(C)(C)C)nc1)OC(C)C` (stereo not given) stands “inactive”; under `Cc1ncc2n1-c1ccc(Cl)cc1C(c1ccccc1F)=NC2`, “inactive”.
For `C[C@H]1CCC[C@H](O)CCCCCc2cc(O)cc(O)c2C(=O)O1`, the Potency was 54.9 µM (active).
Under `O=[N+]([O-])c1cc(Cl)c(Cl)c(Cl)c1` stands “inactive”; under `CCC(C)(C)c1cc(-n2nc3ccccc3n2)c(O)c(C(C)(C)CC)c1`, “inactive”; under `O=C(O)c1ccc2[nH]cc(CCCCN3CC=C(c4ccccc4)CC3)c2c1`, “inactive”.
Under `CS(=O)(=O)c1cc(C(F)(F)F)ccc1C(=O)c1cnoc1C1CC1` stands “inactive”.
Take `CSc1nc(N=[N+]=[N-])nc(NC(C)C)n1`: the Potency result was “inactive”.
For the compound `CC(COc1ccc(Oc2ccccc2)cc1)Oc1ccccn1` (stereo not given), the Potency entry is “inactive”.
Under `OCCBr` stands “inactive”; under `O=C1OC(=O)C2C1C1(Cl)C(Cl)=C(Cl)C2(Cl)C1(Cl)Cl` (stereo not given), “inactive”.
Take `C(CCOCC1CO1)COCC1CO1` (stereo not given): the Potency entry was “inactive”.
In the case of `CNC(=O)Oc1c(C(C)(C)C)cc(C)cc1C(C)(C)C`, the Potency entry was “inactive”.
Under `CCC(=O)c1ccccc1` stands “inactive”.
For `CCS(=O)(=O)C(C)(C)S(=O)(=O)CC`, the Potency result was “inactive”.
Under `CCC1(c2ccccc2)C(=O)NC(=O)NC1=O` stands “inactive”; under `O=NN1CCCCC1`, “inactive”.
Under `CCN(CC)CCOC(=O)C(C)(c1ccccc1)c1ccccc1` stands “inactive”; under `CSc1ccc(C(=O)C(C)(C)N2CCOCC2)cc1`, “inactive”.
For `CC(C1CC1)C(O)(Cn1cncn1)c1ccc(Cl)cc1` (stereo not given) the value was “inactive”; for `CNCC(=O)c1ccc(O)c(O)c1`, “inactive”.
Consider `CCCSC(=O)N(CCC)CCC`, for which the Potency result was “inactive”.

For the origin of these results see PubChem BioAssay (Tox21).
